These results are taken from PubChem BioAssay (EPA / NIEHS).

Structures are written as SMILES. Values joined by “and” are separate entries in the source; they are usually repeats but may differ in a detail not shown here. Equal entries are not always repeated. Records with an inconclusive call do not appear. Active and inactive are the calls of the source. The calls were made as follows: active = hit-call score of the fitted dose curve at least 0.9, where 1 is the maximum; inconclusive = response in the unintended direction; inactive = score below 0.9.

Chain of Estrogen receptor (Homo sapiens) (P03372 whole entry, looked up, the tested form may be a part): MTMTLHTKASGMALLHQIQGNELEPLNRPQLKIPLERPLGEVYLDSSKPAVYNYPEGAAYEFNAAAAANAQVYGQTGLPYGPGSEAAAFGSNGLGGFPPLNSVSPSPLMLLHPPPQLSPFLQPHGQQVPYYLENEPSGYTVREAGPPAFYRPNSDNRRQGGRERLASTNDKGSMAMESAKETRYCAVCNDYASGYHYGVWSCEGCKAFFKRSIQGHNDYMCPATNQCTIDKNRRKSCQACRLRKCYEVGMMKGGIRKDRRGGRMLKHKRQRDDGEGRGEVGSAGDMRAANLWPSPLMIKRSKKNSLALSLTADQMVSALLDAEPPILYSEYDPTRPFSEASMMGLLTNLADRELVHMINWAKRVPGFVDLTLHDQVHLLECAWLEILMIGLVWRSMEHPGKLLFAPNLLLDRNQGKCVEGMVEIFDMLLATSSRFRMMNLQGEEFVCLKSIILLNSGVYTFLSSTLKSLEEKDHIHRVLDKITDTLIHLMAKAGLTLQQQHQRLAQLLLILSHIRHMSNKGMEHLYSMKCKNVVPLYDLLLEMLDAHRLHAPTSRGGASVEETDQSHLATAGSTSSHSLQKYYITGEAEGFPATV

In the first test the target is Estrogen receptor (Homo sapiens) (UniProt P03372). Put plainly: ATG_ERa_TRANS: Attagene TRANS-FACTORIAL HepG2 Assay for human Estrogen Receptor alpha (ERa) (AID 2282970). The settings on record: HepG2 Attagene TRANS ERa GAL4 reporter, mRNA. In outline:
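Transactivation via ERa-Gal4 chimera in HepG2; 24 hour incubation; reporter mRNA detected by fluorescence RT-PCR and capillary electrophoresis.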
For the molecule `O=C(O)C(F)(F)C(F)(F)C(F)(F)C(F)(F)F`, the molecule was called inactive.

Take `O=C(O)C(F)(F)C(F)(F)OC(F)(F)F`: the molecule was classed as inactive.

A word on the AC50: it is the concentration giving half of the maximal activity seen. For `O=S(=O)(O)C(F)(F)C(F)(F)C(F)(F)C(F)(F)C(F)(F)C(F)(F)C(F)(F)F`, the AC50 was 43.3 µM (active) and 58.7 µM (active).

Regarding `CS(C)(=O)=O`, the outcome was inactive.

For the molecule `FC(F)(F)C(F)(F)C(F)(F)N(C(F)(F)C(F)(F)C(F)(F)F)C(F)(F)C(F)(F)C(F)(F)F`, the call was inactive.

Turning to `CC(C)c1ccccc1N`, the molecule was classed as inactive.

With `[Co]`, the AC50 is 32.5 µM (active).

Take `COC(=O)C1CCC(C(=O)OC)CC1` (stereo unspecified): the molecule was classed as inactive.

As for `FC(F)(F)C(F)(F)C(F)(F)C(F)(F)C(F)(F)C(F)(F)C(F)(F)Br`, the call was inactive.

`CCCCCCOC(=O)c1ccccc1`: the molecule was classed as inactive.

For the molecule `CCc1c(Br)c(Br)c(Br)c(Br)c1Br`, the result was inactive.

Take `CC/C=C\CCOC(C)=O`: the molecule was called inactive.

Consider `FC(F)(F)C(F)(F)C(F)(F)C(F)(F)C(F)(F)C(F)(F)C(F)(F)C(F)(F)CCS`, for which the result was inactive.

Turning to `OCCCC(F)(F)C(F)(F)C(F)(F)C(F)(F)C(F)(F)C(F)(F)C(F)(F)F`, the AC50 was 13.7 µM (active) and 13.2 µM (active).

Turning to `CC(=O)Nc1ccc(N=Nc2cc(C)ccc2O)cc1`, the result was inactive.

For `O=C(O)C(F)(F)C(F)(F)C(F)(F)C(F)(F)C(F)(F)C(F)(F)C(F)(F)C(F)(F)C(F)(F)C(F)(F)C(F)(F)C(F)(F)C(F)(F)F`, the molecule was classed as inactive.

As for `O=P(O)(O)OCCC(F)(F)C(F)(F)C(F)(F)C(F)(F)C(F)(F)C(F)(F)F`, the AC50 is 10.4 µM (active).

In the case of `CC(C)(C)C(=O)CC(=O)C(F)(F)C(F)(F)C(F)(F)F`, the molecule was classed as inactive.

For `O=C(O)C(F)(F)C(F)(F)C(F)(F)F`, the AC50 is 108 µM (active).

On to `NC(=O)C(F)(F)C(F)(F)C(F)(F)C(F)(F)F`, for which the molecule was classed as inactive.

With `O[Si](c1ccccc1)(c1ccccc1)c1ccccc1`, the AC50 was 4.11 µM (active).

For `OCCCC(F)(F)C(F)(F)C(F)(F)F`, the outcome was inactive.

On to `FC(F)(F)C(F)(F)C(F)(F)C(F)(F)C(F)(F)CCI`, for which the AC50 is 41 µM (active).

Consider `COC(OC(C)=O)c1ccccc1` (stereo unspecified), for which the outcome was inactive.

On to `O=C(CC(=O)C(F)(F)C(F)(F)F)C(F)(F)F`, for which the molecule was classed as inactive.

As to `FC(F)(F)C(F)(F)C(F)(F)C(F)(F)C(F)(F)C(F)(F)CCS`, the molecule was classed as inactive.

For the molecule `CCCCCCCOC(=O)c1ccccc1C(=O)OCCCCCCC`, the outcome was inactive.

As to `O=C(O)C(F)(F)C(F)(F)C(F)(F)C(F)(F)C(F)(F)C(F)(F)C(F)(F)C(F)(F)Cl`, the half-maximal activity concentration (AC50) was 27.2 µM (active) and 31.4 µM (active).

Consider `O=C(O)C(F)(F)C(F)(F)C(F)(F)C(F)(F)C(F)(F)C(F)(F)C(F)(F)C(F)(F)C(F)(F)C(F)F`, for which the half-maximal activity concentration (AC50) is 24.6 µM (active).

Consider `Nc1ccc(Oc2cccc(Oc3ccc(N)cc3)c2)cc1`, for which the AC50 is 2.58 µM (active).

In the case of `CCCCCC=O`, the result was inactive.

`CCCCCCC(C)OC(=O)CCCCC(=O)OC(C)CCCCCC` (stereo unspecified): the result was inactive.

In the case of `c1ccc(B(c2ccccc2)c2ccccc2)cc1`, the AC50 is 5.7 µM (active).

As for `CC(CCl)OP(=O)(OC(C)CCl)OC(C)CCl` (stereo unspecified), the call was inactive.

Another test deals with Steroid hormone receptor ERR1 (Homo sapiens) (UniProt P11474). Briefly: ATG_ERRa_TRANS: Attagene TRANS-FACTORIAL HepG2 Assay for human Estrogen-Related Receptor alpha (ERRa) (AID 2282971). The following applies: HepG2 Attagene TRANS reporter, ERRa transactivation. The procedure, abridged: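 HepG2 cells were transiently transfected with multiple GAL4-UAS reporter units, then dosed with compound for 24 h. Total RNA was reverse-transcribed, reporter cDNA PCR-amplified and fluorescently labelled, and fragments resolved by capillary electrophoresis; induction was compared with DMSO.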
Chain of Steroid hormone receptor ERR1 (Homo sapiens) (P11474 whole entry, looked up, the tested form may be a part): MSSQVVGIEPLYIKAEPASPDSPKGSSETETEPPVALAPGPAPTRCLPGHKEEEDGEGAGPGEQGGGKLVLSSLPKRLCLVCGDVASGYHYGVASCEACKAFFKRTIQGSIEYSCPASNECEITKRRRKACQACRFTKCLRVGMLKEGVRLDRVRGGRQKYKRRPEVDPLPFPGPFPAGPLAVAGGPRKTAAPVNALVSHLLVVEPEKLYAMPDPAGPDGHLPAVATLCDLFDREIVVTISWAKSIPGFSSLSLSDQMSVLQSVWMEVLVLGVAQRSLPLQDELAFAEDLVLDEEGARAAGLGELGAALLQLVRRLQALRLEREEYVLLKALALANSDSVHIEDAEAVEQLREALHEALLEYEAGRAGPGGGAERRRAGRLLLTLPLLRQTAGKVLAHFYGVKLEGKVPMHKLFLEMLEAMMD
Take `O=C(O)C(F)(F)C(F)(F)C(F)(F)C(F)(F)F`: the result was inactive.

As to `O=C(O)C(F)(F)C(F)(F)OC(F)(F)F`, the outcome was inactive.

As to `O=S(=O)(O)C(F)(F)C(F)(F)C(F)(F)C(F)(F)C(F)(F)C(F)(F)C(F)(F)F`, the molecule was called inactive.

Take `CS(C)(=O)=O`: the molecule was called inactive.

For the molecule `FC(F)(F)C(F)(F)C(F)(F)N(C(F)(F)C(F)(F)C(F)(F)F)C(F)(F)C(F)(F)C(F)(F)F`, the molecule was classed as inactive.

For the molecule `CC(C)c1ccccc1N`, the outcome was inactive.

In the case of `[Co]`, the molecule was called inactive.

In the case of `COC(=O)C1CCC(C(=O)OC)CC1` (stereo unspecified), the molecule was called inactive.

In the case of `FC(F)(F)C(F)(F)C(F)(F)C(F)(F)C(F)(F)C(F)(F)C(F)(F)Br`, the call was inactive.

For `CCc1c(Br)c(Br)c(Br)c(Br)c1Br`, the result was inactive.

As to `CC/C=C\CCOC(C)=O`, the result was inactive.

`FC(F)(F)C(F)(F)C(F)(F)C(F)(F)C(F)(F)C(F)(F)C(F)(F)C(F)(F)CCS`: the molecule was called inactive.

With `OCCCC(F)(F)C(F)(F)C(F)(F)C(F)(F)C(F)(F)C(F)(F)C(F)(F)F`, the molecule was called inactive.

With `CC(=O)Nc1ccc(N=Nc2cc(C)ccc2O)cc1`, the molecule was called inactive.

With `O=C(O)C(F)(F)C(F)(F)C(F)(F)C(F)(F)C(F)(F)C(F)(F)C(F)(F)C(F)(F)C(F)(F)C(F)(F)C(F)(F)C(F)(F)C(F)(F)F`, the molecule was called inactive.

For `O=P(O)(O)OCCC(F)(F)C(F)(F)C(F)(F)C(F)(F)C(F)(F)C(F)(F)F`, the molecule was called inactive.

With `CC(C)(C)C(=O)CC(=O)C(F)(F)C(F)(F)C(F)(F)F`, the molecule was classed as inactive.

With `O=C(O)C(F)(F)C(F)(F)C(F)(F)F`, the call was inactive.

For `NC(=O)C(F)(F)C(F)(F)C(F)(F)C(F)(F)F`, the molecule was called inactive.

For `O[Si](c1ccccc1)(c1ccccc1)c1ccccc1`, the result was inactive.

As to `OCCCC(F)(F)C(F)(F)C(F)(F)F`, the call was inactive.

In the case of `FC(F)(F)C(F)(F)C(F)(F)C(F)(F)C(F)(F)CCI`, the call was inactive.

With `COC(OC(C)=O)c1ccccc1` (stereo unspecified), the molecule was called inactive.

Consider `O=C(CC(=O)C(F)(F)C(F)(F)F)C(F)(F)F`, for which the molecule was classed as inactive.

For the molecule `FC(F)(F)C(F)(F)C(F)(F)C(F)(F)C(F)(F)C(F)(F)CCS`, the molecule was called inactive.

In the case of `CCCCCCCOC(=O)c1ccccc1C(=O)OCCCCCCC`, the call was inactive.

On to `O=C(O)C(F)(F)C(F)(F)C(F)(F)C(F)(F)C(F)(F)C(F)(F)C(F)(F)C(F)(F)C(F)(F)C(F)F`, for which the molecule was classed as inactive.

Turning to `Nc1ccc(Oc2cccc(Oc3ccc(N)cc3)c2)cc1`, the molecule was classed as inactive.

In the case of `CCCCCC=O`, the molecule was called inactive.

Take `CCCCCCC(C)OC(=O)CCCCC(=O)OC(C)CCCCCC` (stereo unspecified): the molecule was classed as inactive.

As to `c1ccc(B(c2ccccc2)c2ccccc2)cc1`, the call was inactive.

Take `CC(CCl)OP(=O)(OC(C)CCl)OC(C)CCl` (stereo unspecified): the result was inactive.
